In the library only some 2.4% were active in any assay of this set; here they are far more common.
Rango release inh – inhibition of RanGTP-driven Rango-importin beta dissociation; Biochemical FRET Rango-importin beta, RanGTP-induced dissociation; AID 540253; Potency, µM (top dose mostly 46.1 µM), without a hit: at the top dose activity change, negative = inhibition; actives 0.071% (n = 340,000); calls by dose curve; further: % of control where 0% means no effect; nearly all actives have a fitted effect of over 45% in size
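Compounds sat 5 min at room temperature with 0.1 uM Rango biosensor plus 0.25 uM importin beta, then FRET pre-read. RanGTP-RCC1 (0.6 uM Ran, 2mM GTP, 0.2 uM RCC1) added for 45 min, and the CFP/YFP post-read measured blocked complex dissociation.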
Rango-impB inh – Rango-importin beta binding inhibition; actives 0.031% (n = 340,000); Rango CFP/YFP FRET sensor + importin beta, 45 min; Q14974; Potency, µM (doses to about 92.2 µM), for inactives: at the highest dose inhibition of complex formation; calls by dose curve;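 further: 0% = DMSO wells and 100% = buffer wells lacking importin beta; nearly all actives have a fitted effect of over 15% in size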
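FRET biosensor (snurportin 1 IBB flanked by EYFP and cerulean), 50 nM, with compound 5 min, then 0.125 microM importin beta in PBS, 1 mM DTT, 0.02% Tween-20, 0.1% BSA. CFP/YFP ratio read after 45 min at room temperature; pre-read flags interference.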
PGK inhibitor – inhibitors of T. brucei phosphoglycerate kinase; AID 602233; actives 0.043% (n = 380,000); Potency, µM (series often up to 57.5 µM), inactives show at the top dose activity change, negative = inhibition, most hits filed as inhibitors; PGK/GAPDH coupled, Kinase-Glo luminescence, 60 min; P07378; further: on the % scale 0 is the no-effect control and ±100 the full control effect; nearly all actives have a fitted effect of over 60% in size
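Luminescent ATP detection (Kinase-Glo Plus) follows a 60-minute room-temperature incubation, with wells lacking PGK as controls. Buffer: 100 mM TEA (pH 7.6), 5 mM MgCl2, 0.01% Tween-20. Coupling enzyme GAPDH (100 nM final) supplies unstable 1,3-BPG in-well.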
Tb PFK block – blocks T. brucei phosphofructokinase; T. brucei PFK, ADP-Glo luminescence; Potency, µM (doses to about 57.5 µM), for inactives: at the highest dose activity, negative = inhibition, most hits filed as inhibitors; AID 485367; O15648; actives 0.17% (n = 330,000);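 further: 0% = uninhibited 1x PFK enzyme wells and -100% = no-enzyme wells; nearly all actives have a fitted effect of over 60% in size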
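1.25 nM PFK with 0.5 mM F6P and 0.1 mM ATP in 0.1 M TEA pH 8.0, 5 mM MgCl2, incubated 45 min at room temperature; ADP measured by ADP-Glo luminescence; compounds titrated up to 57 uM.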
PKM2 act – increases activity of human pyruvate kinase M2; P14618; purified PKM2, Kinase-Glo ATP luminescence, activation; response scale: 0% is enzyme alone, no compound; Potency, µM (titrated, usually from 57.5 µM), inactives show at the top dose activation, hits mostly activators; actives 0.34% (n = 260,000); further: on the % scale 0 is the no-effect control and ±100 the full control effect; nearly all actives have a fitted effect of over 55% in size
Target sequence (P14618 whole entry, looked up): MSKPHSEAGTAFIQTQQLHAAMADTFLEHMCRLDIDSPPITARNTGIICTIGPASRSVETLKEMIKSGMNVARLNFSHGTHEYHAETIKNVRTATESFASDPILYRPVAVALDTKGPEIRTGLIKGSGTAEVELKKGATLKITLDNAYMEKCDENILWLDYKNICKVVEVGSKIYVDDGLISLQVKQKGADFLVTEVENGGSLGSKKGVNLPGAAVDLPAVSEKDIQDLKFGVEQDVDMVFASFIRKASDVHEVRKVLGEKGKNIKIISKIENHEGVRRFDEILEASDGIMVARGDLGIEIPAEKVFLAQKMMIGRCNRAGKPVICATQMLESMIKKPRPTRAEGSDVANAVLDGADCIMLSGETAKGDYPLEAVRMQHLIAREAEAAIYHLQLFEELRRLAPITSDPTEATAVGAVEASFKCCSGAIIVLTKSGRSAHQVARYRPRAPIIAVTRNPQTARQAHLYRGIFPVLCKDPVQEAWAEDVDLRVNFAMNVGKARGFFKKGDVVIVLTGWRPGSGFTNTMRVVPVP
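ATP formation by purified human PK-M2, quantified via coupled luciferase luminescence after 1 h at room temperature with 0.1 mM ADP and 0.5 mM PEP final.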
ELG1 DNA repair – blocks ELG1-dependent DNA repair in HEK293T cells; HEK293T ELG1-luciferase reporter, luminescence, 16 h; DNA damage induced by 5-fluorouridine; Potency, µM (series often up to 46.1 µM), for the others: at the highest dose activity change, negative = inhibition, actives largely listed as inhibitors; actives 2.3% (n = 330,000); AID 504467; further: on the % scale 0 is the no-effect control and ±100 the full control effect; nearly all actives have a fitted effect of over 55% in size
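Reporter activity after DNA damage by 5-fluorouridine is monitored. Compound-treated cells incubate 16 hr at 37 °C, then ONE-Glo is added for 30 min before luminescence reading.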
The depositor's hits bear a star. Unless noted, the call rests on the fitted dose curve; in most records, active means well fitted curve in the direction sought with a large enough effect; inconclusive means small, poorly fitted or top-dose-only effect, or another doubt; inactive means no such curve, though single readings can be large; an effect the other way counts as inactive or inconclusive. Potency means the concentration at half of the fitted maximal effect.

`CCC1CCCCN1C(=O)COc1cccc2c1CCN(C)C2=O` (stereo not drawn) gave Rango release inh -9%, Rango-impB inh 3%, PGK inhibitor 5%, Tb PFK block 1%, PKM2 act -6% and ELG1 DNA repair inconclusive.
For CCNC(=S)N(CCc1cccc(C)c1)Cc1cc2cc(OC)c(OC)cc2[nH]c1=O the results were Rango release inh -6%, Rango-impB inh 2%, PGK inhibitor 2%, Tb PFK block -1%, PKM2 act -1% and ELG1 DNA repair 8.2µM*.
`COc1cc(OC)cc(C(=O)Nc2cc(NC(=O)c3ccco3)ccc2OC)c1` gave Rango release inh 2%, Rango-impB inh -1%, PGK inhibitor inactive, Tb PFK block -5%, PKM2 act 0% and ELG1 DNA repair 21µM*.
Screening COc1cnc(-c2ccccn2)nc1Sc1cccc(Cl)c1 returned Rango release inh 18%, Rango-impB inh 1%, PGK inhibitor -8%, Tb PFK block 0%, PKM2 act 1% and ELG1 DNA repair inconclusive.
Screening COC(=O)c1cc(NC(=O)CN(c2ccccc2OC)S(=O)(=O)c2ccccc2)ccc1Cl returned Rango release inh 1%, Rango-impB inh 0%, PGK inhibitor 0%, Tb PFK block -11%, PKM2 act -2% and ELG1 DNA repair 23µM*.
`Cc1ccc(-c2csc(N3CCC[C@@H]3C(=O)NCCn3c(-c4ccncc4)nc4ccccc43)n2)cc1` gave Rango release inh -15%, Rango-impB inh -1%, PGK inhibitor inactive, Tb PFK block 0%, PKM2 act 6% and ELG1 DNA repair 15µM*.
For COc1ccc(-c2cc(-c3nnc(COC(=O)CC4CCCC4)o3)c3ccccc3n2)cc1OC the results were Rango release inh -18%, Rango-impB inh inconclusive, PGK inhibitor 0%, Tb PFK block 3%, PKM2 act 1% and ELG1 DNA repair 21µM*.
O=C(CCCn1c(=S)[nH]c2ccc(Br)cc2c1=O)NCc1ccccn1 was read as Rango release inh -6%, Rango-impB inh 4%, PGK inhibitor 10%, Tb PFK block -3% and ELG1 DNA repair -2%.
Cc1sc(NC(=O)c2ccco2)c(C(c2ccc(F)cc2)N2CCN(C)CC2)c1C (stereo not drawn) was read as Rango release inh 5%, Rango-impB inh -3%, PGK inhibitor inactive, Tb PFK block -4%, PKM2 act 1% and ELG1 DNA repair -1%.
For O=C(CSc1nnc2n(C3CCCC3)c(=O)c3ccccc3n12)N1CCCCCC1 the results were Rango release inh -2%, Rango-impB inh 0%, PGK inhibitor inactive, Tb PFK block 1%, PKM2 act 3% and ELG1 DNA repair inconclusive.
`COc1ccc(CNC(=O)CC(c2ccc(OC)cc2)N2Cc3ccccc3C2=O)cc1` (stereo not drawn) gave PGK inhibitor -7%.
Screening N#Cc1ccc(CSc2nnc(-c3ccncc3)n2CCc2ccccc2)cc1 returned Rango release inh -4%, Rango-impB inh 0%, PGK inhibitor -2%, Tb PFK block -4%, PKM2 act 4% and ELG1 DNA repair 23µM*.
`CC(C(=O)O)N1C(=O)C2C3CC(C2C1=O)C1C(c2ccccc2)c2sc(=O)[nH]c2SC31` (stereo not drawn) gave Rango release inh 23µM*, Rango-impB inh inconclusive, PGK inhibitor -8%, Tb PFK block 0%, PKM2 act 0% and ELG1 DNA repair -5%.
Screening CCC(C)(C)C1CCC2(CC1)NC(=O)N(CC(=O)N(C)Cc1ccc3c(c1)OCCO3)C2=O (stereo not drawn) returned Rango release inh 22%, Rango-impB inh 3%, PGK inhibitor inactive, Tb PFK block 0% and ELG1 DNA repair 12µM*.
For Cc1cccc(C)c1OCc1cc(C(=O)N(Cc2nccn2C)C(C)C)no1 the results were Rango release inh 10%, Rango-impB inh 0%, PGK inhibitor -1%, Tb PFK block 0%, PKM2 act 0% and ELG1 DNA repair inconclusive.
For COc1cc2ncc(S(=O)(=O)c3ccccc3)c(N3CCCC(C)C3)c2cc1OC (stereo not drawn) the results were Rango release inh 0%, Rango-impB inh 2%, PGK inhibitor 0%, Tb PFK block 3%, PKM2 act 2% and ELG1 DNA repair 18µM*.
For Cc1cc(C)n(-c2nnc(SCC(=O)NC3CCCC3)c3ccccc23)n1 the results were Rango release inh 3%, Rango-impB inh 0%, PGK inhibitor 7%, Tb PFK block 0%, PKM2 act -2% and ELG1 DNA repair 16µM*.
For Cc1cccc(-c2nn(-c3ccccc3)cc2C(=O)N(C)CC(=O)Nc2ccc(N3CCOCC3)cc2)c1 the results were Rango release inh 10%, Rango-impB inh 1%, PGK inhibitor -6%, Tb PFK block -12% and ELG1 DNA repair 12µM*.
Screening COc1ccccc1-c1c(C)nn2c(N3CCCCCC3)cc(C)nc12 returned Rango release inh 18%, Rango-impB inh -2%, PGK inhibitor -9%, Tb PFK block 2%, PKM2 act 0% and ELG1 DNA repair 23µM*.
For O=C(C1CCC(Cn2c(=S)[nH]c3ccccc3c2=O)CC1)N1CCN(c2ccccc2)CC1 (stereo not drawn) the results were Rango release inh 10%, Rango-impB inh -2% and PGK inhibitor -4%.
CC(=O)c1ccc(S(=O)(=O)NCCCC(=O)N(C)Cc2ccc3c(c2)OCO3)cc1 was read as Rango release inh -7%, Rango-impB inh -3%, PGK inhibitor -2%, Tb PFK block 0% and ELG1 DNA repair -15%.
`CN(CC(=O)Nc1ccc(S(=O)(=O)N2CCCC2)cc1)Cc1ccc(Cl)cc1Cl` gave Rango release inh 1%, Rango-impB inh 2%, PGK inhibitor 4%, Tb PFK block 0%, PKM2 act -8% and ELG1 DNA repair inconclusive.
For CCCCCCOc1ccc(/C=C/C(=O)Nc2sc3c(c2C(=O)OC)CCC3)cc1OC the results were PGK inhibitor -9%.
Screening COc1cc(NC(=O)c2cccc3c2C(=O)N(C2CCCCC2)C3)cc(OC)c1OC returned Rango release inh -3%, Rango-impB inh -3%, PGK inhibitor -6%, Tb PFK block -7% and ELG1 DNA repair 4.6µM*.
`O=c1[nH]c2cc3c(cc2cc1CN(Cc1nnnn1CC1CCCO1)C1CCCC1)OCO3` (stereo not drawn) gave Rango release inh -19%, Rango-impB inh inconclusive, PGK inhibitor -5%, Tb PFK block 4%, PKM2 act 2% and ELG1 DNA repair 15µM*.
`COc1ccc(C(CNC(=O)c2c(C)nn(Cc3ccc(C)cc3)c2Cl)N2CCOCC2)cc1` (stereo not drawn) gave Rango release inh -11%, Rango-impB inh 0%, PGK inhibitor -6%, Tb PFK block 2% and ELG1 DNA repair 21µM*.
Screening CCN(CC)S(=O)(=O)c1cc(NC(=O)C(C)N(C)CC(=O)Nc2c(C)cccc2C)ccc1C (stereo not drawn) returned Rango release inh -4%, Rango-impB inh -1%, PGK inhibitor -6%, Tb PFK block 0%, PKM2 act -3% and ELG1 DNA repair 21µM*.

Source: PubChem
